HEK cytotox: HEK 293 cell cytotoxicity. HEK 293 viability, ATP luminescence (CellTiter-Glo), 48-72 h. Potency, µM (series often up to 115 µM), for the others: at the highest dose activity change, negative = cytotoxicity, hits mostly inhibitors. 6.6% of 94,000 active. AID 1345083; also: nearly all actives have a fitted effect of over 60% in size
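CellTiter-Glo luminescence (cellular ATP) was read after 48 or 72 hr of compound exposure at 37 degree Celsius. Cells were HEK 293 plated at 250 cells/well.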
NPR1 antag: human Npr1 receptor antagonism | Potency, µM (top dose mostly 46.3 µM), for the others: at the highest dose activity change, negative = inhibition, actives largely listed as inhibitors | 1.6% of 76,000 active | HEK293 hNpr1 GloSensor cGMP, ANP-stimulated luminescence; calls by dose curve; also: nearly all actives have a fitted effect of over 60% in size
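HEK293 cells stably expressing human Npr1 and cGMP GloSensor pGS-40F, loaded 2 h with 2% GloSensor reagent, given compound 30 min at room temperature. Luminescence read before and 20 min after 0.1 nM hNppA.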
FLuc inh: inhibitors of firefly (Photinus pyralis) luciferase; 2.5% of 76,000 active; Potency, µM (top dose mostly 115 µM), actives largely listed as inhibitors; purified P. pyralis luciferase, luminescence, biochemical; also: nearly all actives have a fitted effect of over 65% in size
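Biochemical qHTS: compound (6-point titration) added to 10uM D-luciferin plus 10uM ATP in Tris acetate pH 7.5 buffer with Mg, Tween-20 and BSA, then purified enzyme at 10nM; light output imaged.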
3T3 cytotox: cytotoxic compounds in NIH 3T3 cells; 4.3% of 94,000 active; Potency, µM (series often up to 96.7 µM), without a hit: at the highest dose activity change, negative = cytotoxicity, actives largely listed as inhibitors; NIH 3T3 viability, CellTiter-Glo ATP luminescence, 48-72 h; AID 1345082; also: nearly all actives have a fitted effect of over 55% in size
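Cells were seeded at 400 per well, treated with pin-transferred compound, and kept 48 or 72 hr at 37 °C before CellTiter-Glo addition and luminescence imaging of cellular ATP.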
An asterisk follows results filed as active; [ ] = dose if it differs, or a comment. This is a sample that favours compounds with a hit; in the whole collection about 11% have one here. Unless noted, calls follow the shape of the dose curve; as a rule, active = well fitted curve in the direction sought with a large enough effect; inconclusive = small, poorly fitted or top-dose-only effect, or another doubt; inactive = no such curve, though single readings can be large; an effect the other way counts as inactive or inconclusive. % is scaled to controls: 0 for no effect and ±100 for the full control effect; potency is read from the fitted curve at half-maximal effect.

`O=C(O)CCNC(=O)N1CCCC(c2cccc(C(=O)O)c2)C1` (stereo unspecified) gave HEK cytotox -12%, NPR1 antag 5%, FLuc inh inactive and 3T3 cytotox -8%.
Screening CC(C)c1noc(-c2cn(C3CCN(C(=O)c4cccc5[nH]ccc45)C3)nn2)n1 (stereo unspecified) returned HEK cytotox inconclusive, NPR1 antag -1%, FLuc inh inactive and 3T3 cytotox inconclusive.
For Cc1csc(NC(=O)[C@@H]2C[C@@H](c3cccc(C(F)(F)F)c3)N(Cc3cnn(C)c3)C2)n1 the results were HEK cytotox inconclusive, NPR1 antag 2%, FLuc inh inactive and 3T3 cytotox inconclusive.
`CNC(=O)c1cc(C2CC2)nc2c1c(C1CCN(C(=O)C3CC3)C1)nn2C` (stereo unspecified) gave HEK cytotox 0% and 3T3 cytotox -21%.
Screening CN(Cc1cccnc1)Cc1nc(C2(O)CCN(Cc3ccccc3C(F)(F)F)CC2)cs1 returned HEK cytotox 45µM*, NPR1 antag -21%, FLuc inh inactive and 3T3 cytotox inconclusive.
For CN1CCC(NC(=O)c2nc3nc(-c4ccccc4)c(-c4cccc(O)c4)cc3n2C)CC1 the results were HEK cytotox 35µM*, NPR1 antag -6%, FLuc inh inactive and 3T3 cytotox 11µM*.
For COCCN1CCNc2nc(COc3ccc(C(C)C)cc3)n(Cc3ccccc3)c2C1=O the results were HEK cytotox 63µM*, NPR1 antag 0%, FLuc inh inactive and 3T3 cytotox inconclusive.
O=C(c1nnc(COc2cc(F)cc(F)c2)n1-c1ccccc1)N1CCC[C@@H]1c1cccc(F)c1 was read as HEK cytotox inconclusive, NPR1 antag -2%, FLuc inh inactive and 3T3 cytotox 40µM*.
For Cc1cccc(C(=O)N2CCC3(CC2)CC(Cc2ccc(F)cc2)CCO3)c1 (stereo unspecified) the results were HEK cytotox 45µM*, NPR1 antag -16%, FLuc inh inactive and 3T3 cytotox inconclusive.
Screening O=C(C1CCC1)N1CCOc2ccc(CN3CCCCCC3)cc2C1 returned HEK cytotox inconclusive and 3T3 cytotox -18%.
For COc1ccc(CC(=O)N2CCCN(c3ccc4nnc(C5CC5)n4n3)CC2)cc1 the results were HEK cytotox 4% and 3T3 cytotox -30%.
Screening CC(=O)N1CCN(c2nc3c(s2)CC(C(=O)NCc2ccc(C(C)C)cc2)CC3)CC1 (stereo unspecified) returned HEK cytotox 45µM*, NPR1 antag inconclusive, FLuc inh inactive and 3T3 cytotox inconclusive.
Cc1nn(-c2ccccc2)c2c1C(C1CC1)N(C1CN([S+](=O)([O-])c3cccc(C(F)(F)F)c3)C1)C2=O (stereo unspecified) was read as HEK cytotox inactive and 3T3 cytotox inactive.
COc1ccc(F)cc1-c1cccc(C(=O)NCC(=O)NCc2ccc(C(F)(F)F)cc2)c1 was read as HEK cytotox 40µM* and 3T3 cytotox 40µM*.
`CC(C)C[C@@H]1N[C@H](C(=O)N2CCOCC2)Cc2cn(Cc3nccn3C)c3cccc1c23` gave HEK cytotox -19%[172 µM], NPR1 antag 4%[70.6 µM], FLuc inh inactive and 3T3 cytotox -30%[174 µM].
`O=C(c1cc2ccccc2[nH]1)N1CCC(c2noc(C3CC3)n2)C1` (stereo unspecified) gave HEK cytotox inconclusive, NPR1 antag inconclusive, FLuc inh 28µM* and 3T3 cytotox inconclusive.
O=C(c1cccc(Cl)c1)N1CCC(C(=O)N2CCCC(c3nc4ncccc4[nH]3)C2)CC1 (stereo unspecified) was read as HEK cytotox -2% and 3T3 cytotox inconclusive.
For O=C(Nc1cc(-c2ccccn2)nn1-c1ccccc1)c1ccccc1F the results were HEK cytotox inconclusive and 3T3 cytotox -26%.
For COc1ccc(C(=O)NC[C@@H]2C=C(C)[C@H](Cc3nnc(-c4ccncc4)o3)C[C@H]2C(C)C)cc1 the results were HEK cytotox 50µM*, NPR1 antag inconclusive, FLuc inh inactive and 3T3 cytotox inconclusive.
`CCOc1ncccc1C(=O)N1CCc2[nH]nc(-c3cccc(F)c3)c2C1` gave HEK cytotox -25%, NPR1 antag -10%, FLuc inh inactive and 3T3 cytotox -29%.

Bioassay records from PubChem BioAssay.
